A selection: hits, their analogues and other compounds. The true share with any hit is near 3.4%.
Mito fusion yeast – blocks mitochondrial division or promotes mitochondrial fusion; S. cerevisiae fusion-defective mutant growth rescue, CellTiterGlo 48 h; Potency, µM (doses to about 46.1 µM), without a hit: at the top dose growth rescue (activation), usual class: activators; actives 0.23% (n = 320,000); AID 485298; note: % of control where 0% means no effect; nearly all actives have a fitted effect of over 45% in size
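Growth-rescue viability read-out: after 48 h at the non-permissive 37C in glycerol/ethanol YPEG, yeast mitochondrial fusion mutants are measured by CellTiterGlo luminescence; compounds (23 nl pinned per well) restoring growth score as division inhibitors or fusion activators.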
KAT2A inh – GCN5L2 (KAT2A) acetyltransferase inhibition; Potency, µM (highest dose often 58.9 µM), inactives show at the top dose activity change, negative = inhibition, usual class: inhibitors; actives 0.21% (n = 390,000); Q92830; GCN5L2 HAT assay, ThioGlo1 CoA-SH fluorescence; note: % is set by controls: 0 for no effect and ±100 for the full control effect
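GCN5L2 (20 nM) in 50mM HEPES pH 7.5, 0.1mM EDTA, 0.01% Tween-20 preincubated 15 min with compounds at room temperature. Reaction started with H3(1-25) 75uM, acetyl-CoA 70uM, ThioGlo1 50uM; CoA-thiol fluorescence (Ex340/Em540) read at 0 and 20 min.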
VDR inh – inhibitors of human vitamin D receptor. Potency, µM, without a hit: max response, negative = inhibition, hits mostly inhibitors. actives 0.93% (n = 400,000). VDR-SRC2-3 peptide fluorescence polarization, 2 h. AID 504847; note: % is set by controls: 0 for no effect and ±100 for the full control effect
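Reagent solutions, kept cold and dark, are dispensed first; compounds are then pinned in at 23 nl, plates briefly spun, and incubated 2 h at ambient temperature. Inhibition of VDR–SRC2-3 peptide binding is read by fluorescence polarization.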
GLS inhibitor – glutaminase GLS (human) inhibition; O94925; AID 624170; actives 0.21% (n = 410,000); GLS enzymatic activity, qHTS titration; Potency, µM (top dose mostly 45.5 µM), inactives show at the highest dose activity change, negative = inhibition, actives largely listed as inhibitors; note: % is set by controls: 0 for no effect and ±100 for the full control effect
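hKGA in 45 mM KH2PO4 (pH 8.2), 0.02% Tween-20 with compound, then 1mM L-Glutamine (stock as added) plus glutamate oxidase/HRP/Amplex red coupling mix. Fluorescence read initially and after 30 min at RT; signal change reflects glutamate formation.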
PKM2 act – activators of human pyruvate kinase M2 | AID 1631 | actives 0.34% (n = 260,000) | Potency, µM (top dose mostly 57.5 µM), for inactives: at the highest dose activation, usual class: activators | purified PKM2, Kinase-Glo ATP luminescence, activation; response scale: 0% is enzyme alone, no compound; note: % is set by controls: 0 for no effect and ±100 for the full control effect; nearly all actives have a fitted effect of over 55% in size
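Kinase-Glo luminescence reports ATP generated from ADP (0.1 mM) and PEP (0.5 mM) by purified hPK-M2 after 1 h at room temperature, pH 7.2 imidazole buffer; intermediate enzyme activity allows detecting inhibitors and activators.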
PLK1 PBD block – blocks phosphopeptide binding to human PLK1 polo-box domain; P53350; Plk1 PBD binding of FITC phosphopeptide, fluorescence polarization; Potency, µM, for inactives: max response, negative = inhibition, usual class: inhibitors; actives 2.8% (n = 360,000); note: series mostly up to about 57 µM; % is set by controls: 0 for no effect and ±100 for the full control effect; nearly all actives have a fitted effect of over 65% in size
Numbers without * were called inactive; ? = inconclusive; · = no result given; [ ] = another dose, or the depositor's remark. Calls come from the whole dose curve; as a rule, active = well fitted curve in the direction sought with a large enough effect; inconclusive = small, poorly fitted or top-dose-only effect, or another doubt; inactive = no such curve, though single readings can be large; an effect the other way counts as inactive or inconclusive. Potency is the fitted concentration of half-maximal effect.

SMILES | Mito fusion yeast | KAT2A inh | VDR inh | GLS inhibitor | PKM2 act | PLK1 PBD block
COc1ccccc1Cn1c(=S)[nH]c2cc(C(=O)NCC(OC)OC)ccc2c1=O | -15.4% | -9.4% | -1.4% | 10µM* | · | -2.3%
C[C@H]1O[C@H](O[C@H]2[C@H](O[C@@H]3CC[C@@]4(C)C(CC[C@]5(C)C4CC=C4[C@@H]6CC(C)(C)CC[C@]6(C(=O)O[C@@H]6O[C@H](CO)[C@@H](O)[C@H](O)[C@H]6O)CC[C@]45C)C3(C)C)O[C@H](C(=O)O)[C@@H](O)[C@@H]2O)[C@@H](O)[C@@H](O)[C@@H]1O (stereo not given in full) | 0.0% | 0.7% | 4.1% | ? | · | -8.2%
O=C(Nc1ccc(F)c(Cl)c1)Nc1cnccn1 | -2.2% | 9.7% | 6.3% | 4.2% | 0.3% | -12.4%
CC(=O)NN1C(=O)/C(=C2/Sc3ccc(Cl)cc3N2C)SC1=S | -0.7% | 13.7% | -15.4% | 7.3% | · | -28.9%
Cc1nn(-c2cccc(C(F)(F)F)c2)c(Cl)c1/C=N/Nc1cccc(C(=O)O)c1 | 23.6% | -25.7% | ? | 30.8% | -8.4% | 23.8µM*
Cc1ccc2nc(Cl)c(C3CC(c4ccco4)=NN3C(=O)CCCC(=O)O)cc2c1 (stereo not given) | 0.2% | 2.3% | 23.9% | -3.7% | 5.7% | -27.7%
Cc1cc(C)cc(NC(=O)CC2Oc3ccc(C)cc3NC2=O)c1 (stereo not given) | 8.0% | 17.1% | 17.5% | -5.6% | · | -4.0%
O=c1c(S(=O)(=O)c2ccccc2)cn(Cc2cccc(F)c2)c2cc(N3CCOCC3)c(F)cc12 | · | -5.9% | 0.1% | 15.3% | · | ·
Cc1ccc(NC(=O)c2cccc(S(=O)(=O)Nc3c(C)n(C)n(-c4ccccc4)c3=O)c2)cc1C | · | · | -5.7% | 4.0% | · | 2.9%
COc1ccccc1S(=O)(=O)Cc1ccc(C(=O)N2CCN(c3ccccn3)CC2)o1 | -1.7% | -2.8% | ? | -2.8% | -5.1% | 26.7µM*
COc1ccc(S(=O)(=O)N2CCN(c3ccccc3F)CC2)cc1-c1noc(C)n1 | · | 15.8µM* | 4.9% | 4.1% | · | ·
CC(=O)N1N=C2/C(=C/c3ccccc3)CCCC2C1c1ccccc1 (stereo not given) | 8.7% | -4.8% | 70.8µM* | -23.3% | -21.4% | 26.7µM*
O=C(O)c1sc(C(=O)O)c(-c2ccccc2)c1-c1ccccc1 | · | · | · | 7.8% | · | -2.1%
Cc1oc(-c2ccc(Cl)cc2)nc1Cn1c(=O)cc(C)c2c(C)nn(-c3cccc(F)c3)c21 | · | -0.2% | -1.9% | -4.2% | · | ·
S=C(CSc1ccccc1)Nc1cccc2ccccc12 | · | · | · | 17.6% | · | 10.6µM*
Cc1cc2c(cc1S(=O)(=O)Nc1cccc(C)c1C)OCC(=O)N2 | 4.7% | ? | -2.7% | 8.6% | ? | -12.8%
O=C1/C(=C\c2ccccc2)CCc2c1[nH]c1ccccc21 | 9.4% | -4.1% | 3.0% | 5.8% | 3.5% | -1.1%
OC(c1ccc(F)cc1)c1nc(-c2cccc(F)c2)cs1 (stereo not given) | · | · | · | -3.5% | · | 5.0%
Oc1ccc(C=NNC(=S)Nc2cccnc2)nc1 | · | · | -15.2% | 39.4% | · | 1.4%
O=C1NN(c2cccc(Br)c2)C(=O)/C1=C\c1ccc(O)cc1 | -27.8% | 9.4% | ? | -0.2% | · | 23.8µM*
CCCn1nc(-c2ccccc2)c2nc3ccccc3nc21 | -1.4% | -8.9% | 2.7% | 3.4% | 0.5% | 16.8µM*
COc1cc(C(=S)N(C)C)ccc1O | -5.1% | -5.9% | -12.3% | 15.2% | -9.7% | 9.47µM*
O=C1SC(SCc2ccccc2Cl)=N/C1=C\c1ccc(C(=O)O)cc1 | 3.1% | -8.5% | ? | ? | -6.0% | 16.8µM*
Cc1ccccc1-c1nccc(NCc2cccnc2)n1 | · | -12.8% | -8.5% | · | · | ·
CCC(C(=O)Nc1c(C)cccc1C)n1c(-c2cnc(C)cn2)nc2ccccc21 (stereo not given) | · | · | · | · | · | -1.2%
COc1ccc(C(=O)Nc2cccc(/C=C(\CCC(=O)O)c3nc4ccccc4s3)c2)cc1 | 3.2% | -14.0% | ? | 8.1% | -6.0% | 10.6µM*
CCOc1ccc(C(=S)N2CCCC2)c(OCC)c1 | -16.6% | -2.2% | ? | 18.6% | -12.8%[11.5 µM] | 11.9µM*
Cc1cc(Cl)cc2sc(=S)[nH]c12 | · | · | ? | ? | · | 13.4µM*
COc1ccc2cc3c(N)nn(C(=O)c4ccc(F)cc4)c3nc2c1 | 1.2% | -5.9% | 7.8% | 1.0% | 2.6% | -15.5%
